Inconclusive results are not listed. A call without a number means that no potency is given here. Activity calls are given as the source filed them. Unless noted, calls follow the shape of the dose curve; as a rule, active = well fitted cell-killing curve with a large enough effect in the repeat runs; inconclusive = weak or mixed curves, or effect the other way; inactive = no such curve, though single readings can be large or run the other way.
molecular target: Thyrotropin receptor (Homo sapiens) (UniProt P16473); assay: qHTS assay to identify small molecule antagonists of the thyroid stimulating hormone receptor (TSHR) signaling pathway (AID 1259385; calls by dose curve; also: nearly all actives have a fitted effect of over 20% in size); conditions: TSHR-HEK293 cAMP HTRF, TSH-stimulated antagonist mode; series mostly up to 92.4 µM
Summary of the method: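 Antagonist mode: compound-treated TSHR-expressing HEK293 cells were stimulated with 1.5 ng/mL TSH (final) in presence of Ro20-1724 for 30 min at RT. HTRF cAMP detection after 1 h; each compound tested at 15 concentrations, triplicate.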

Thyrotropin receptor (Homo sapiens), sequence (P16473 whole entry, looked up): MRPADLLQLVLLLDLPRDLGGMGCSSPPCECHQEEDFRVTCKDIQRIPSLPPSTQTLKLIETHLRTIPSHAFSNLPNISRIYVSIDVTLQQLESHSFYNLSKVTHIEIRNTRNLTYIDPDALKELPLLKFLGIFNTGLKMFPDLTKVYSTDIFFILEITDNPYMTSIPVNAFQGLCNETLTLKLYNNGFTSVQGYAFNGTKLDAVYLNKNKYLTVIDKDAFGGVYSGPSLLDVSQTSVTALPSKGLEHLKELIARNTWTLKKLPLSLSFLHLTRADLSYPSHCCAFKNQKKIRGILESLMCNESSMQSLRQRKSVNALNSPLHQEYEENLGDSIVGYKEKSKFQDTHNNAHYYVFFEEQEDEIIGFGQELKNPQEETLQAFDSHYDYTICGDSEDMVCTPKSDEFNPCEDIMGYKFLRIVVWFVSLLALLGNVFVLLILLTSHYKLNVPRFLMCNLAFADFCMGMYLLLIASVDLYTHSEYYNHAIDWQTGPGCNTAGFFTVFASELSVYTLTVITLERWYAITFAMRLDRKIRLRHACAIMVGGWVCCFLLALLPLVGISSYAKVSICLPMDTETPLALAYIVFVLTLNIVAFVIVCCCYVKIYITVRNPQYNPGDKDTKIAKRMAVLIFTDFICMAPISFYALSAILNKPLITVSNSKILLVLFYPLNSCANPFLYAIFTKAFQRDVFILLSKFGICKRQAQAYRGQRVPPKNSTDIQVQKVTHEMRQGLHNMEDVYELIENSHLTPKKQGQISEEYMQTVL

SMILES | Potency
COC(=O)CCCCCCCCC(=O)OC | inactive
C[N+](C)(C)CC[N+]1(C)Cc2c(Cl)c(Cl)c(Cl)c(Cl)c2C1 | inactive
COC(C(=O)O)c1ccccc1 (centres undefined) | inactive
CCC(C)OC(=O)N1CCCCC1CCO (centres undefined) | inactive
CC(C=O)Cc1ccc(C(C)C)cc1 (centres undefined) | inactive
CC(C)CCCC(C)CCCC(C)CCCCC(C)CCCC(C)CCCC(C)C (centres undefined) | inactive
NC(=O)CCCCC1CCSS1 (centres undefined) | inactive
CC(C)[C@H](N)C(=O)OCCOCn1cnc2c(=O)[nH]c(N)nc21 | inactive
c1ccc(CCCc2ccccn2)cc1 | inactive
CCC(C(=O)NC(N)=O)c1ccccc1 (centres undefined) | inactive
O=C1CC2(CCCC2)CC(=O)N1 | inactive
CC(C)c1cccc(O)c1 | inactive
O=C(CCOCCOCCOCCOCCC(=O)Nc1c(I)cc(I)c(C(=O)O)c1I)Nc1c(I)cc(I)c(C(=O)O)c1I | inactive
NC(CS)C(=O)O (centres undefined) | inactive
CCCCCCCCCCCCI | inactive
Cc1ccc(N)cc1[N+](=O)[O-] | inactive
CC(C)(C)OC(=O)N1C[C@@H](F)C[C@H]1C(=O)O | inactive
Cn1cnc2c(=O)[nH]c(N)nc21 | inactive
Nc1ccn(C2CO[C@H](CO)O2)c(=O)n1 (some centres undefined) | inactive

SMILES | Potency
COCCOC(=O)CC#N | inactive
CNc1ncnc2nc[nH]c12 | inactive
CCN(CC)S(=O)(=O)c1ccc(C(=O)O)cc1 | inactive
C=CC(=O)OCCCCCC | inactive
CCN(CC)C(=O)c1ccc(O)c(OC)c1 | inactive
c1ccc2cnncc2c1 | inactive
COc1ccc(COC=O)cc1 | inactive
CCCCCCCCN(C)CCCCCCCC | inactive
CC(C)N1C(=O)c2ccccc2C1=O | inactive
Fc1ccccc1-c1ccccc1 | inactive
NC(N)=NS(=O)(=O)c1ccc(N)cc1 | inactive
O=C(O)c1ccccc1-c1ccc(C(F)(F)F)cc1 | inactive
CCCC(C)CO (centres undefined) | inactive
CCC(=O)Nc1cccc(N)c1 | inactive
CN(C)N=Nc1ccccc1 | inactive
CC(C)(O)Cc1ccccc1 | inactive
COc1cc(O)cc(O)c1 | inactive
COc1cccc(Br)c1 | inactive

system: not listed separately; assay: qHTS assay to identify small molecule agonists of the estrogen receptor alpha (ER-alpha) signaling pathway in the presence of an antagonist - cell viability counter screen (AID 1259386); conditions: VM7Luc4E2 viability, CellTiter-Fluor fluorescence, 22 h; series mostly up to 92.4 µM;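 also: cells exposed to compounds for 22 h at 37 °C before the viability read; nearly all actives have a fitted effect of over 30% in size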
Summary of the method: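 Cell viability in VM7Luc4E2 cells (endogenous full-length ER-alpha) measured by CellTiter-Fluor fluorescence in the same wells as the luciferase screen. Cells pre-cultured 5 days in charcoal-stripped serum, then treated 22 h with compounds at 15 concentrations plus 10.0nM ICI-182,780.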

SMILES | outcome
COC(=O)CCCCCCCCC(=O)OC | inactive
C[N+](C)(C)CC[N+]1(C)Cc2c(Cl)c(Cl)c(Cl)c(Cl)c2C1 | inactive
COC(C(=O)O)c1ccccc1 (centres undefined) | inactive
CCC(C)OC(=O)N1CCCCC1CCO (centres undefined) | inactive
CC(C=O)Cc1ccc(C(C)C)cc1 (centres undefined) | inactive
CC(C)CCCC(C)CCCC(C)CCCCC(C)CCCC(C)CCCC(C)C (centres undefined) | inactive
NC(=O)CCCCC1CCSS1 (centres undefined) | inactive
CC(C)[C@H](N)C(=O)OCCOCn1cnc2c(=O)[nH]c(N)nc21 | inactive
c1ccc(CCCc2ccccn2)cc1 | inactive
CCC(C(=O)NC(N)=O)c1ccccc1 (centres undefined) | inactive
O=C1CC2(CCCC2)CC(=O)N1 | inactive
CC(C)c1cccc(O)c1 | inactive
O=C(CCOCCOCCOCCOCCC(=O)Nc1c(I)cc(I)c(C(=O)O)c1I)Nc1c(I)cc(I)c(C(=O)O)c1I | inactive
NC(CS)C(=O)O (centres undefined) | inactive
CCCCCCCCCCCCI | inactive
Cc1ccc(N)cc1[N+](=O)[O-] | inactive
CC(C)(C)OC(=O)N1C[C@@H](F)C[C@H]1C(=O)O | inactive
Cn1cnc2c(=O)[nH]c(N)nc21 | inactive
Nc1ccn(C2CO[C@H](CO)O2)c(=O)n1 (some centres undefined) | inactive

SMILES | outcome
COCCOC(=O)CC#N | inactive
CNc1ncnc2nc[nH]c12 | inactive
CCN(CC)S(=O)(=O)c1ccc(C(=O)O)cc1 | inactive
C=CC(=O)OCCCCCC | inactive
CCN(CC)C(=O)c1ccc(O)c(OC)c1 | inactive
c1ccc2cnncc2c1 | inactive
COc1ccc(COC=O)cc1 | inactive
CCCCCCCCN(C)CCCCCCCC | inactive
CC(C)N1C(=O)c2ccccc2C1=O | inactive
Fc1ccccc1-c1ccccc1 | inactive
NC(N)=NS(=O)(=O)c1ccc(N)cc1 | inactive
O=C(O)c1ccccc1-c1ccc(C(F)(F)F)cc1 | inactive
CCCC(C)CO (centres undefined) | inactive
CCC(=O)Nc1cccc(N)c1 | inactive
CN(C)N=Nc1ccccc1 | inactive
CC(C)(O)Cc1ccccc1 | inactive
COc1cc(O)cc(O)c1 | inactive
COc1cccc(Br)c1 | inactive

Source: PubChem BioAssay (Tox21)
